Data published in ChEMBL document CHEMBL4513216, “Probing the Open Global Health Chemical Diversity Library for Multistage-Active Starting Points for Next-Generation Antimalarials” (ACS Infect Dis, 2020).
Hit rate of the full screen: of about 69,000 compounds, about 8,600 (12%) showed an effect of 50% or more. The sample holds strong results, similar compounds and a random draw of the others, so the mix is not that of the screen.

Test system: Plasmodium berghei
Test: Screen against P. berghei liver stage (PbLuc), transformed with Luciferase, at 10uM
Format: functional, HepG2
Conditions: tested at 10 uM

| SMILES | INHIBITION |
| --- | --- |
| CCC(C#N)NC(=O)c1cc(Br)c2c(c1)OCCO2 (configuration not stated) | -36.1% |
| COCCCN1C(=O)CC[C@H]2CN(Cc3ccc4occc4c3)CC[C@H]21 | 16.1% |
| CCC(CO)n1cnc2scc(C)c2c1=O (configuration not stated) | 1.19% |
| Cn1ccc(C2CCCCCN2C(=O)c2cccnc2)n1 (configuration not stated) | -1.16% |
| Cc1nc(C)n(CC2CCCN(c3ncnc4sccc34)C2)n1 (configuration not stated) | 72.9% |
| CCCN(C)c1ncc2c(n1)N(C)CCN(CC1CC1)C2=O | 5.56% |
| CCc1cnc(NCCCN2CCC(O)CC2)nc1 | -52.7% |
| CCS(=O)(=O)c1ccc2c(c1)N1CCS(=O)(=O)N=C1O2 | 20.1% |
| CCc1cc(=O)n(CC(=O)N2CCC(C)CC2)c(-c2ccccc2)n1 | 57.3% |
| CN(C)S(=O)(=O)N1C[C@@H]2C[C@H](C(=O)Nc3cccnc3)[C@H](C1)O2 | 43.9% |
| CCCS(=O)(=O)NC(C)c1cccc(-n2cccn2)c1 (configuration not stated) | 29.3% |
| O=S(=O)(Cc1ccccc1)NCCc1nnc2n1CCC2 | 31.9% |
| CC(C)Nc1nc2c(cc1C(=O)NCC1CC1)CCN(CC1CC1)CC2 | 71.4% |
| CCc1ccc(C(=O)O)cc1S(=O)(=O)Nc1ccc(=O)n(C)c1 | 9.16% |
| CC(C)SCc1cccc(NC(=O)NCCc2nnc[nH]2)c1 | 56.3% |
| CNC(=O)[C@@H]1C[C@H]2CN(C(=O)c3ccco3)C[C@H]2N1C | 7.84% |
| CCn1ccnc1CN(C)c1cc(C2CC2)ncn1 | 52.6% |
| O=C1CC2(CCN(Cc3ccco3)C2)CN1c1ccc2c(c1)OCO2 (configuration not stated) | 78.8% |
| c1cc(CO[C@@H]2CN(Cc3ccoc3)[C@@H]3CCCO[C@@H]32)ccn1 | 47.5% |
| COc1ccc2c(c1)C(C(=O)N(C)CCCc1cnn(C)c1)CC(=O)N2 (configuration not stated) | 55.4% |
| N#Cc1cccnc1NCc1ccc(S(=O)(=O)NC2CC2)cc1 | -15.2% |
| Cn1cc(C(=O)N2CCCC(c3ccncc3)C2)cn1 (configuration not stated) | -16.5% |
| CC(C)N1CCC2(CC1)CC(=O)N(Cc1cc(F)cc(F)c1)C2 | 35.1% |

| SMILES | INHIBITION |
| --- | --- |
| CCN(CC)[C@@H]1CN(C(=O)c2ccnnc2)[C@@H]2CCCO[C@H]12 | -62.8% |
| O=C(C1CN(Cc2ccsc2)Cc2ccnn2C1)N1CCCC1 (configuration not stated) | 15.7% |
| Cc1cccc(Oc2ccccc2CNC(=O)C2CCNC(=O)C2)c1 (configuration not stated) | -33.7% |
| COCCC(=O)N1CCC(c2cc(O)n(C)n2)C1 (configuration not stated) | 0.301% |
| Cc1ccc2nc(CNCCCN3CCCC3)cc(O)c2c1 | 41.5% |
| Cc1cc(C[C@@H]2COC[C@H]2NCc2ccc(C(C)C)cc2)on1 | 28% |
| CC(C)n1ncc2c1NC(=O)CC21C(=O)Nc2c(Br)cc(Cl)cc21 (configuration not stated) | 59.3% |
| CCn1cnnc1C1CCN(C(=O)c2cnc3ccccc3n2)CC1 | 21.3% |
| CCC(C)(C)CC(=O)NC(C)C(=O)Nc1ccc(-n2cncn2)cc1 (configuration not stated) | 26% |
| Cc1nc(C)c(C(=O)N2Cc3ccccc3OCC2CN(C)C)o1 (configuration not stated) | 11.8% |
| O=C(N1CCCCC1)N1CCN(c2ccc(Cl)nn2)C(=O)C1 | 30% |
| CCS(=O)(=O)N1C[C@@H](c2nnc(C)o2)C[C@H]2OCC[C@H]21 | 18.7% |
| Cc1[nH]ncc1CCCNC(=O)Nc1ccc2c(c1)OC1(CCCC1)O2 | 70.3% |
| O=C(Nc1cnn(CCN2CCOCC2)c1)c1ccccc1O | 55.9% |
| Cc1cnn(CC2CCCN2Cc2nccn2CC(F)(F)F)c1 (configuration not stated) | -10.1% |
| COc1ccc(C(=O)N2CCN(CCO)CC2)c(F)c1 | -61.4% |
| CN1CCN(C[C@H]2OC[C@@H]3CCN(Cc4ccsc4)C[C@@H]32)CC1 | 22.4% |
| CCn1nnc2c1C(COCC(=O)N(C)C)CN(Cc1ccco1)C2 (configuration not stated) | -3.26% |
| N#Cc1ccc(F)c(CNC(=O)NCCC(=O)NC2CCCC2)c1 | 22.5% |
| CC(=O)N1CCC(c2cccc(-c3cccc(C(=O)O)c3)n2)CC1 | 25.8% |
| Cc1ccc(C(C)N(C)Cc2nc3c(cnn3C)c(=O)[nH]2)s1 (configuration not stated) | -30.38% |
| CN(C)C(=O)CN1C[C@H]2CC[C@@H](C1)N(Cc1ccc3nsnc3c1)C2 | 33.8% |
| Cn1cc(C(O)CNC(=O)c2cc(Br)ccc2Cl)cn1 (configuration not stated) | 19.8% |

| SMILES | INHIBITION |
| --- | --- |
| c1ccc(O[C@@H]2CC[C@H]3[C@H]2OCCN3Cc2ccsc2)nc1 | 20.9% |
| Cn1ncc(Cl)c1C(=O)N1CCC(c2nnsc2S(C)(=O)=O)CC1 | -9.2465% |
| CC(C)Oc1ncc(C(=O)N2CCCC(C(=O)O)C2)cc1Cl (configuration not stated) | 23.3% |
| COc1ccc(C2SCC(=O)Nc3ccsc32)cc1 (configuration not stated) | 67.9% |
| Cc1nc2c(c(C)c1CC(=O)Nc1ccccc1F)c(=O)[nH]n2C | 60.9% |
| Cc1nc2c(c(NC(C)C)n1)CCN(C(=O)CCO)CC2 | 46.6% |
| O=C(NC1CCCC1)c1cc(C2CCCNC2)n[nH]1 (configuration not stated) | 9.98% |
| Fc1cnc(N2CCCC3(CCN(Cc4ccoc4)C3)C2)nc1 (configuration not stated) | 40.4% |
| O=C(Cc1ccccn1)N1CCc2ncnc(NC3CCC3)c2CC1 | 38.5% |
| O=S(=O)(CCN1CCN(c2ccccc2O)CC1)c1ccc(Cl)cc1 | -36.3% |
| Cc1csc(N2CCN(Cc3cscn3)CC2C)n1 (configuration not stated) | 45.9% |
| CNC(=O)Cc1ccc(NC(=O)NCc2ncc(C)s2)cc1 | 64% |
| COC[C@H]1CC[C@H]2[C@H](CCN2C(=O)c2ccncc2F)O1 | 8.52% |
| CNC(=O)CN1CCC(CN(C)Cc2ccncc2Cl)CC1 | -22.1% |
| CN(CCc1cccs1)C(=O)Nc1cnn(CC2CCCO2)c1 (configuration not stated) | 6.33% |
| Cc1cc(C(=O)NCCc2nc3c(s2)CCCC3)n(C)n1 | 68% |
| CN(CC(=O)N1CCCC1Cn1cccn1)Cc1ccccc1 (configuration not stated) | 48.2% |
| CC(=O)N1CC2(CCCC2)c2ccccc21 | 7.21% |
| O=C(CC1CCN(c2ncnc3cccc(F)c23)CC1)N1CCCC1 | -18.5% |
| CCN(C)C(=O)c1ccnn1-c1ccc2ccccn12 | 51.2% |
| COc1ccc(CSc2nnc(N)n2C2CC2)cc1Cl | 46.3% |
| CCOc1cc(CN[C@@H]2COC[C@H]2Cc2cc(C)no2)ccc1O | 74.9% |
| Cc1noc(CS(=O)(=O)C/C=C/c2ccccc2)n1 | 60.2% |

| SMILES | INHIBITION |
| --- | --- |
| Cc1cc(C)cc(-c2ccc(CC3(C(=O)O)CCOCC3)cc2)c1 | 61.4% |
| CNC(=O)C1CN(c2ccnc(C)n2)CCN(C2CCOCC2)C1 (configuration not stated) | 23% |
| OCCN1CCC(CNCc2ccccc2OC(F)(F)F)CC1 | 4.8% |
| CN(C)C(=O)C1CSCN1C(=O)CCc1ccco1 (configuration not stated) | -75% |
| Cc1cccc(OCCC(=O)N2CCCN(C(N)=O)CC2)c1C | 15.5% |
| CN(Cc1ncc(-c2ccccc2C(=O)O)s1)c1ncccn1 | 12% |
| CN(CCc1ccccc1)C(=O)CN1C(=O)OC[C@@H]1c1ccccc1 | 36.9% |
| c1cnc(N2CCOCC3(C2)CN(c2nccs2)CCO3)nc1 (configuration not stated) | 44.8% |
| CN(C)C[C@H]1OC[C@@H]2CCN(C(=O)c3ccco3)C[C@@H]21 | -4.56% |
| O=C(O)c1c(-c2cncnc2)ncc2c1CCN(Cc1ccco1)C2 | -27.1% |
| COCCN1CCC(N(Cc2noc(C3CC3)n2)C(C)=O)C1 (configuration not stated) | 23.4% |
| N#Cc1ccc(NC2CCN(Cc3ccccn3)CC2)c(F)c1 | -5.78% |
| Cc1noc([C@@]23CCO[C@@H]2CCN(C(=O)c2sccc2C)C3)n1 | -4.56% |
| Cc1cc(F)cc(S(=O)(=O)Nc2noc(C)n2)c1 | 31.5% |
| CCC[C@H]1CN(S(C)(=O)=O)C[C@@H]1NC(=O)Cc1ccc(OC)cc1 | -26.9% |
| CC(=O)N1CCCC2(CCN(c3nncs3)C2)C1 (configuration not stated) | 7.7% |
| O=C(c1ccco1)N1CC(S(=O)(=O)c2ccc(Cl)cc2)C1 | 50.5% |
| Cc1cc(C(=O)N2CC[C@H](N3CCN(C)CC3)[C@H](CCCO)C2)n(C)n1 | -27.5% |
| CN(CC(=O)N1CCCC1)Cc1nc2c(cnn2C)c(=O)[nH]1 | 64% |
| Cc1c(C2=NS(=O)(=O)N(C)C(C(=O)Nc3ccc(Br)cc3)=C2)cnn1C | 49.9% |
| CCC(C)N(Cc1sccc1C)C(=O)c1ccc(S(C)(=O)=O)cc1 (configuration not stated) | 20.3% |
| CN(C)S(=O)(=O)N1CC[C@]2(C[C@H](Oc3cccnc3)CO2)C1 | 0% |
| O=C(O)c1ccccc1-c1ccc(Cn2c(=O)cc[nH]c2=O)cc1 | 2.55% |

| SMILES | INHIBITION |
| --- | --- |
| O=C(c1ccoc1)N1CC[C@@H]2O[C@H](COCc3ccccn3)CC[C@@H]21 | 34.1% |
| CCOc1ccccc1N1CCN(C(=O)NCc2cc[nH]n2)CC1 | 49.8% |
| COc1cccc(OCC2CCCN(C(=O)CCCn3cccn3)C2)c1 (configuration not stated) | 16.9% |
| O=C(N1CCOCC1)[C@@]12CCO[C@@H]1CCN(CCN1CCCCC1)C2 | -22.9% |
| CC(c1ccncc1)n1cc2nc(N(C)C)[nH]cc-2c1=O (configuration not stated) | -27.5% |
| O=C1CC2(CCCCN2C(=O)c2ccncc2)CN1CC1CC1 (configuration not stated) | 23.5% |
| COc1cccc2c1ccn2CC(=O)N1CCCC(C(=O)O)C1 (configuration not stated) | 31.7% |
| CS(=O)(=O)Cc1ccc(C(=O)NCc2ccc(Cl)cc2Cl)cc1 | 29.4% |
| CCN1CCN(C(=O)NCc2cccnc2-n2cccn2)CC1 | 33.8% |
| Cc1cn(-c2ccccc2)nc1NS(=O)(=O)c1ccc(C(=O)O)cc1F | -20% |
| CCn1cc(CN(C)S(=O)(=O)c2ccccc2)cn1 | 35.8% |
| OC1(CNCCc2csc(-c3ncccn3)n2)CCNC1 (configuration not stated) | 39.3% |
| CN(Cc1noc(C(C)(C)C)n1)Cc1ccccc1N1CCCC1 | -2.92% |
| Cc1ccccc1C(=O)N1CCC2(CC1)CC(c1cnn(C)c1)CO2 (configuration not stated) | 53.2% |
| CC(C)[C@@H]1CN(C(=O)NCc2ccco2)C[C@H]1NS(=O)(=O)N(C)C | 62.8% |
| CCCc1nc(C)cc(N2CCC3(CCC(=O)N(C4CC4)C3)CC2)n1 | -23.5% |
| CC(C#N)CSc1ccccc1NCC(=O)NC(=O)NC(C)(C)C (configuration not stated) | 61.3% |
| Cc1cc(CN2CCOC(CNc3cccnn3)C2)no1 (configuration not stated) | 7.12% |
| CC(C)n1cnnc1CCNCc1cn(CCC(N)=O)c2ccccc12 | 6.94% |
| CCCn1c(NCCc2ccccc2)nc2c(C)nn(C)c2c1=O | 64.8% |
